An excerpt weighted towards active compounds, which were near 8.8% of everything screened.
Lamin A splicing – changes lamin A minigene splicing in HeLa cells. Potency, µM (series often up to 46.1 µM), without a hit: at the highest dose ratio change, negative = inhibition, hits mostly inhibitors. HeLa LMNA splicing GFP/RFP minigene ratio, 48 h. hit rate 0.01% among 200,000; active means well fitted inhibition curve with a large enough effect in the signal ratio, with a control signal flat, not every such curve was filed as active; inconclusive means small, poorly fitted or top-dose-only effect, or effect the other way, or a change in a side signal; the % refers to the signal ratio; further: on the % scale 0 is the no-effect control and ±100 the full control effect
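S3 HeLa cells stably expressing lamin A-EGFP splicing minigene plus DsRed2, 600 cells/well, 48 h compound exposure at 37C. Laser-scanning cytometry; analysed as GFP (500-530 nm)/RFP (575-640 nm) total intensity ratio; 0.5% DMSO vehicle.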
HTT ATP protect – Huntington cell model cytoprotection by ATP luminescence. PC12 HTT-Q103 induced, cytoprotection, ATP luminescence, 40 h. Potency, µM (doses to about 56.4 µM), inactives show cytoprotection (ATP increase), hits mostly activators. hit rate 0.14% among 230,000. AID 1471; further: % of control where 0% means no effect; nearly all actives have a fitted effect of over 45% in size
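ATP quantification (ATPlite) reports survival of PC12 cells in which tebufenozide, 100 nM final, switches on Htt exon 1 with 103 glutamines linked to GFP; compounds are titrated.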
ALDH1A1 block – blocks purified human ALDH1A1 activity; P00352; Purified ALDH1A1, NADH fluorescence, propionaldehyde substrate; Potency, µM (series often up to 75.3 µM), for inactives: top-dose activity, negative = inhibition, actives largely listed as inhibitors; hit rate 7.3% among 220,000; AID 1030; active means well fitted inhibition curve with a large enough effect, not every such curve was filed as active; inconclusive means small, poorly fitted or top-dose-only effect, or another doubt; inactive means no such curve, though single readings can be large or run the other way;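 further: plate controls were no enzyme wells and a reference inhibitor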
HPGD block – HPGD (human) dehydrogenase inhibition | P15428 | purified HPGD, NADH fluorescence kinetic, PGE2 substrate | Potency, µM, for inactives: top-dose activity change, negative = inhibition, most hits filed as inhibitors | hit rate 4.3% among 150,000 | AID 894; active means well fitted inhibition curve with a large enough effect, not every such curve was filed as active; inconclusive means small, poorly fitted or top-dose-only effect, or another doubt; inactive means no such curve, though single readings can be large or run the other way; further: on the % scale 0 is the no-effect control and ±100 the full control effect
Target sequence (P15428 whole entry, looked up): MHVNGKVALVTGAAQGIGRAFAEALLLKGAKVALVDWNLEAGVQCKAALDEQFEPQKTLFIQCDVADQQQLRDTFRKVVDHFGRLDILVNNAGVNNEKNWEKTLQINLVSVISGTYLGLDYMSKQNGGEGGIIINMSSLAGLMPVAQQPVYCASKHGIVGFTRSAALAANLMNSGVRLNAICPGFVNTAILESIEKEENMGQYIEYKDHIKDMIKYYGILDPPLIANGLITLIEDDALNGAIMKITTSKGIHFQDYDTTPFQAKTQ
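20 nM HPGD preincubated 15 min at room temperature with compound in 50 mM Tris-HCl pH 8, 0.01% Tween 20. Started with 1 mM NAD+ and 30 uM prostaglandin E2; NADH fluorescence (360/450 nm) read 5 times over 30-s intervals, last minus first.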
HTT aggregate – inhibitors of mutant huntingtin aggregate formation in PC12 cells. Potency, µM (doses to about 46.1 µM), without a hit: at the highest dose activity change, negative = inhibition, most hits filed as inhibitors. hit rate 1.1% among 220,000. PC12 HttQ103-GFP aggregates, Acumen cytometry, 40 h; further: on the % scale 0 is the no-effect control and ±100 the full control effect; nearly all actives have a fitted effect of over 60% in size
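Multiplexed with ATP-based cell death, this channel scores GFP aggregates in PC12 cells expressing inducible HTTex1-Q103-GFP. Induction used 100 nM tebufenozide; compounds were tested in concentration series.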
Active calls of the source: *; u = inconclusive; x = not tested or not shown; [ ] = dose if it differs, or a comment. Unless noted, the call rests on the fitted dose curve; in most records, active means well fitted curve in the direction sought with a large enough effect; inconclusive means small, poorly fitted or top-dose-only effect, or another doubt; inactive means no such curve, though single readings can be large; an effect the other way counts as inactive or inconclusive. Potency means the concentration at half of the fitted maximal effect.

SMILES	Lamin A splicing	HTT ATP protect	ALDH1A1 block	HPGD block	HTT aggregate
O=C(CSC(=S)N1CCCCC1)Nc1ncc2c(n1)CCCC2=O	x	5%[10 µM]	x	x	2%[9.22 µM]
COC(=O)CCC(C)C1CCC2C3CC[C@H]4CC(O)CC[C@@]4(C)C3CC(O)[C@]12C (some centres not stated)	u	x	-2%	-12%	x
COc1ccc(CC(=O)Nc2cccc(C(=O)Nc3ccccc3C(=O)O)c2)cc1OC	-12%	16%[10 µM]	u	u	-7%
N#Cc1c(N)n[nH]c1-c1cc2c([nH]1)CCCC2	-10%	-11%[10 µM]	1%	-20%	u
CCOC(=O)c1sc(NC(=O)c2ccc(Br)o2)cc1C	-9%	-33%	u	u	2%
Cc1cc(NC(=O)c2c(-c3ccccc3Cl)noc2C)no1	-9%	-11%	6%	-10%	24%
Cc1ccc2c(c1)C(=O)c1ccccc1CS2=O (configuration not stated)	0%	x	2.5µM*	-23%	3%
Cc1cccc(C(=O)NC(=S)NNC(=O)COc2ccc(Cl)cc2)c1	u	-69%	9.5µM*	x	-14%
COc1ccc(NC(=O)N2CCOc3ccc(Cl)cc32)cc1	-1%[46 µM]	x	x	x	x
NNC(=O)c1cnn(-c2ccccc2)c1-n1cccc1	u	-45%	0.71µM*	x	-32%
COc1ccc(CCNC(=O)COC(=O)c2cnc(C)cn2)cc1OC	6%	13%	13µM*	8%	19%
CC(NC(=O)CCCCCN1C(=O)c2ccccc2C1=O)c1ccc2c(c1)CCCC2 (configuration not stated)	-4%	14%[10 µM]	u	-3%	1%
COc1ccc(-n2c(SCC(=O)N3CCCCC3)nc(O)cc2=O)cc1	3%	-8%[10 µM]	22µM*	-7%	27%
COc1cc(/C=C(\NC(C)=O)C(=O)Nc2ccccc2C)ccc1OC(C)=O	-4%	2%[10 µM]	28µM*	0%	0%
COc1ccc(NC(=O)c2sc(=S)[nH]c2N)cc1	10%	-17%	10µM*	28µM*	-6%
COc1ccccc1C(=O)Nc1cc(-c2cccc(Br)c2)nn1-c1ccccc1	-17%[46 µM]	x	x	x	x
Cc1cccc(N2C(S)=C(C#N)C(=O)NC2c2ccco2)c1 (configuration not stated)	x	19%[10 µM]	-7%	x	20%[9.22 µM]
Cc1nn(-c2ccc(C(=O)O)cc2)c(C)c1Oc1ccccc1O	13%	-2%	9%	14µM*	15%[9.22 µM]
COc1ccc(/C=C/C(=O)c2ccc(O)cc2O)cc1	u	x	u	32µM*	x
Cc1[nH]c(=O)[nH]c(=O)c1Cc1cccc2ccccc12	x	x	10µM*	x	-2%
CN(CCc1ccccn1)C(=O)c1nn2c(C(F)(F)F)cc(-c3ccco3)nc2c1Cl	29%	-3%[10 µM]	25µM*	-19%	-13%
CS(=O)(=O)N1CCN(c2ccccc2NC(=O)c2cccs2)CC1	5%	-8%[0.074 µM]	10µM*	-10%	-15%
Cc1cccc2c(=O)c(Br)c(C)n(Cc3ccccc3)c12	u	-23%	-1%	x	3%
Cc1ccc(/C=C/C(=O)Nc2cccc3ncccc23)o1	-1%	0%[10 µM]	u	32µM*	1%
CC(C)(C)c1ccc(S(=O)(=O)O/N=C2/CCCCC2c2ccc([N+](=O)[O-])cc2[N+](=O)[O-])cc1 (configuration not stated)	7%	-5%	5.6µM*	-18%	19%
SMILES	Lamin A splicing	HTT ATP protect	ALDH1A1 block	HPGD block	HTT aggregate
Cc1cccc(OCC(=O)NN2C(=O)C3C4C=CC(O4)C3C2=O)c1 (configuration not stated)	-12%[9.22 µM]	21%	3.2µM*	x	24%[9.22 µM]
CCCN(CCC)C(=O)SCC	x	u	8%	-2%	x
CCC(=O)NC(c1ccc(OC)cc1)c1cc(Cl)c2cccnc2c1O (configuration not stated)	x	-8%[10 µM]	4%	x	-3%[9.22 µM]
O=C(COc1ccc(S(=O)(=O)NC2CCCCC2)cc1)NC1CCCCC1	-15%	22%[1.9 µM]	-11%	2%	u
COc1cccc2c1ncc1c(-c3ccc(C)cc3)nn(-c3ccc(F)cc3)c12	14%[46 µM]	x	x	x	x
Cc1ccc(S(=O)(=O)Cn2nnnc2C(C(C)C)N2CCc3ccccc3C2)cc1 (configuration not stated)	10%	9%	10µM*	-29%	-2%
Cc1ccc(-n2c3nc(=O)[nH]c(=O)c-3cc3cc([N+](=O)[O-])ccc32)cc1C	u	-13%[10 µM]	3%	32µM*	-5%
Cc1ccc(C(C[N+](=O)[O-])Sc2ccc(N)cc2)cc1 (configuration not stated)	x	-14%[10 µM]	4µM*	x	2%[9.22 µM]
O=C(Nc1ccc(Oc2cccnc2)cc1)c1ccccc1Cl	-13%	x	u	x	11µM*

Screens: PubChem, National Center for Advancing Translational Sciences (NCATS)
